In the library only some 3.6% were active in any assay of this set; here they are far more common.
OvCa metastasis: Primary qHTS assay for Inhibitors of ovarian cancer metastasis using an organotypic tumor microenvironment (TME) model. SKOV3ip1-GFP adhesion/invasion on 3D omental model, fluorescence. Potency, µM (series often up to 45.8 µM), for the others: top-dose activity change, negative = inhibition, usual class: inhibitors. hit rate 0.1% among 46,000;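 note: plate controls were DMSO wells for no effect and tomatine positive control wells for full effect; nearly all actives have a fitted effect of over 65% in size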
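A 3D layer of primary human omental fibroblasts, mesothelial cells, fibronectin and collagen I, grown 48 hr, received SKOV3ip1-GFP cells in serum-free medium plus compounds at 0.36-46 umol/L. After 2 hr RT and 16 hr 37 C, fixed adherent GFP cells were counted; normalized to DMSO and tomatine.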
PMP22 txn prim: Cell-based coincidence reporter assay to measure PMP22 gene transcription in S16 Pmp22-F2sN cells - Primary screen; S16 Pmp22-F2sN Schwann cells, FLuc/NLuc coincidence luminescence, 24 h; Potency, µM (titrated, usually from 57.5 µM), inactives show top-dose activity change, negative = inhibition, hits mostly inhibitors; hit rate 2% among 43,000; active = clear falling dose curves in both reporters; inconclusive = both reporters move, but less clearly or upward; inactive = either reporter flat; the % is the NLuc reporter signal; note: % is set by controls: 0 for no effect and ±100 for the full control effect
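Luminescent read-out of sequential FLuc and NLuc signals from a reporter embedded in the Pmp22 3' UTR of S16 Schwann cells, taken after 24 h compound exposure at 37C; compounds reducing both signals score as inhibitors of expression.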
HTT-AS promoter: Primary qHTS for Identification of Small Molecule Activators of Huntingtin-Antisense Promoter Activity | Potency, µM (doses to about 57.5 µM), without a hit: at the top dose activity change, positive = activation, actives largely listed as activators | HEK293 HTT-AS promoter firefly luciferase reporter, 24 h; response scale: percent change from vehicle, -100% = no light | AID 1508624, 2021 | hit rate 0.24% among 48,000; note: nearly all actives have a fitted effect of over 55% in size
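HEK293 Fluc reporter, 2,500 cells/well, 24 h pre-culture; cpds up to 57.5 uM final, 24 h 37 degrees C; Dual-Glo, 10 min RT; normalized vehicle = 0%, zero RLU = -100%.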
S16 viability: Cell viability qHTS assay in S16 Pmp22-F2sN cells. S16 Pmp22-F2sN Schwann cells (luciferase reporters placed in the Pmp22 gene) viability, CellTiter-Glo, 24 h. Potency, µM (highest dose often 57.5 µM), inactives show at the top dose activity change, negative = cytotoxicity, usual class: cytotoxic. hit rate 0.48% among 43,000. AID 1508642, 2021; note: % is set by controls: 0 for no effect and ±100 for the full control effect; nearly all actives have a fitted effect of over 65% in size
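Seed 500-1,000 S16 Pmp22-F2sN cells per well in phenol-red-free DMEM with 10% heat-inactivated FBS; pin-add 23 nL compound; incubate 24 h at 37C; add CellTiter-Glo, wait 15 min protected from light; read luminescence.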
HTT promoter inh: Primary qHTS for Identification of Small Molecule Inhibitors of Huntingtin Promoter Activity | Potency, µM (series often up to 57.5 µM), for inactives: at the top dose activity change, negative = inhibition, most hits filed as inhibitors | HEK293 HTT promoter firefly luciferase reporter, 24 h | hit rate 0.93% among 48,000; note: nearly all actives have a fitted effect of over 50% in size
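Luminescence was read after Dual-Glo reagent and a 10 min room-temperature incubation. Values were normalized to vehicle (0% activity) and zero RLU (-100% activity). Reporter HEK293 cells had been exposed to compounds (up to 57.5 uM final) for 24 h.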
pS6 MEF inh: Acumen qHTS Assay for Inhibitors of the mTORC1 Signaling Pathway in MEF (Tsc2-/-, p53-/-) Cells: Sytravon; Tsc2-/- p53-/- MEF, phospho-rpS6 immunofluorescence/PI, 24 h; Potency, µM (highest dose often 38.3 µM), without a hit: at the highest dose activity change, negative = inhibition, usual class: inhibitors; hit rate 0.78% among 44,000; AID 493208, 2011;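 note: plate controls were DMSO for no effect and rapamycin for full effect; nearly all actives have a fitted effect of over 50% in size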
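Readout is phospho-S6 Alexa 488 signal normalized to PI per well, reported as % active cells with thresholds set from rapamycin (7.5 nM) and DMSO controls. Cells: Tsc2-/-, p53-/- MEFs, 24 hrs compound at 37 C; PI cell number serves as viability.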
* = called active by the depositor; i = inactive; ? = inconclusive; · = not tested or not shown. Unless noted, calls come from the whole dose curve; as a rule, active = well fitted curve in the direction sought with a large enough effect; inconclusive = small, poorly fitted or top-dose-only effect, or another doubt; inactive = no such curve, though single readings can be large; an effect the other way counts as inactive or inconclusive. Potency is the fitted concentration of half-maximal effect.

SMILES	OvCa metastasis	PMP22 txn prim	HTT-AS promoter	S16 viability	HTT promoter inh	pS6 MEF inh
Oc1c(I)cc(Cl)c2cccnc12	·	·	-5%	·	-12%	·
COc1ccc(CNC(=O)CCCn2c(=O)c3cccn3c3cccnc32)cc1	3%	?	0%	9%	7%	1%
NC[C@H]1O[C@H](O[C@H]2[C@@H](O)[C@@H](O[C@H]3O[C@H](CO)[C@@H](O)[C@H](N)[C@@H]3O)[C@H](N)C[C@@H]2N)[C@H](N)C[C@H]1O	2%	·	2%	·	3%	·
COc1ccc(-c2noc(N3CCC(C(=O)N4CCN(c5ccccc5F)CC4)CC3)n2)cc1	5%	?	-48%	?	?	-9%
Cc1ccc(O)c(NC(=O)c2ccc(Br)c(S(=O)(=O)N3CCCCC3)c2)c1	-5%	?	-42%	14%	20µM*	21%
COc1ccccc1NC(=O)CSc1nnc2c3ccccc3n(C(C)C)c2n1	-8%	?	-30%	?	?	15µM*
COc1ccc(NC(=O)c2c(NCc3ccc(C)o3)sc3c2CCC(C)C3)c(OC)c1 (configuration not stated)	2%	?	-23%	?	?	?
O=C1C2=C(Nc3ccccc3SC2c2c(F)cccc2Cl)c2ccccc21 (configuration not stated)	?	?	0%	?	-21%	-8%
Cc1ccc2c(c1)C(=O)C(=O)N2Cc1ccc(OC(C)C)cc1	-7%	2.3µM*	-42%	?	?	?
COc1cc2cc(CNc3ccc(C)cc3)c(=O)n(CC(=O)Nc3ccc(F)cc3F)c2cc1OC	-23%	-49%	?	-1%	34%	5.2µM*
COc1ccc(COC(=O)c2[nH]c3c(c2C)C(=O)CC(c2ccc(OC)c(OC)c2)C3)cc1 (configuration not stated)	i	-19%	-74%	-3%	10µM*	-17%
C=CC(=O)Nc1cccc(Nc2nc(NC3CCC(N(C)C)CC3)nc3c2ncn3C(C)C)c1 (configuration not stated)	?	·	-42%	·	-38%	·
Cc1ccc(NS(=O)(=O)c2ccc3[nH]c4c(c3c2)CCCCCC4)cc1C	-26%	?	-33%	-9%	?	-14%
Cc1ccc(-c2noc(CCCC(=O)NCc3ccco3)n2)cc1	0%	-17%	-61%	-3%	3.5µM*	?
CCCCc1nc2cc(C=CC(=O)NO)ccc2n1CCN(CC)CC	-10%	·	?	·	199%	·
O=C(Cc1ccc(-c2ccccc2)cc1)NCCS(=O)(=O)N1CCN(c2ccccc2)CC1	-30%	?	-20%	-1%	?	0%
CC(C)(C)c1cc(C(C)(C)C)c(NC(=O)c2c[nH]c3ccccc3c2=O)cc1O	-11%	·	-8%	·	-26%	·
Cc1oc(-c2ccccc2F)nc1CSCC(=O)N1CCN(c2ccccc2)CC1	-2%	?	-64%	?	22µM*	-10%
COc1ccc(-c2cn3nc(SCC(=O)Nc4ccccc4F)ccc3n2)cc1	?	6%	-92%	4%	4µM*	6%
Cc1ccc(CCNC(=O)C2CCN(c3nnc(C)c4c(C)n(-c5ccccc5)nc34)CC2)cc1	-13%	-20%	-12%	-1%	-26%	0%
c1ccc(-c2cc3ncc4c(n3n2)-c2ccccc2OC4)cc1	i	?	1.6µM*	-2%	67%	1%
CC(C)CC(=O)Nc1cccc(-c2cn3cccnc3n2)c1	-3%	16%	16µM*	-4%	78%	0%
CC=CC(=O)N(CC)c1ccccc1C	5%	·	-40%	·	-10%	·
O=C(CCNS(=O)(=O)c1ccc2c(c1)CCN2C(=O)C1CC1)Nc1ccc(Cl)cc1	-6%	?	-39%	-28%	?	-1%
CCOc1ccc(CN2CCN(Cc3ccc4c(c3)c3ccccc3n4CC)CC2)cc1	0%	?	-58%	?	32µM*	?
SMILES	OvCa metastasis	PMP22 txn prim	HTT-AS promoter	S16 viability	HTT promoter inh	pS6 MEF inh
Cc1cccc(N2CCN(C(=O)c3cnn(-c4cccc(Cl)c4C)c3C3CCNCC3)CC2)c1C	?	?	-18%	?	-13%	16µM*
Clc1ccc(N2CCN(c3ncnc4c3nc3n4CCCC3)CC2)cc1	1%	14µM*	-90%	?	1.4µM*	-6%
CCCCN(CC)C(=O)C1CCCN(c2ncnc3onc(C)c23)C1 (configuration not stated)	15%	?	-26%	-12%	?	-8%
CCCS(=O)(=O)c1ncc(Cl)c(C(=O)Nc2c(C(=O)c3ccccc3)oc3ccccc23)n1	10%	?	-17%	17%	-9%	2%
COc1cc(OC)c(C=CS(=O)(=O)Cc2ccc(OC)c(NCC(=O)O)c2)c(OC)c1	24%	·	-42%	·	?	·
CCOC(=O)c1c(C)oc2ccc(N(C(=O)c3ccncc3)S(=O)(=O)c3ccc(F)cc3C)cc12	9%	?	-48%	-22%	?	-5%
C[C@H](NCc1ccc2c(c1)nc(NC(=O)c1ccc(-c3cn[nH]c3)s1)n2CCc1ccccc1)C(C)(C)C	19µM*	·	-43%	·	?	·
CCc1ccc(NC(=O)c2ccc(F)c(S(=O)(=O)N3CCc4ccccc4C3)c2)cc1	10%	-21%	-20%	-21%	25µM*	-4%
Cc1cc(C)cc(NC(=O)c2cnn(-c3ccc(C)c(C)c3)c2C2CCNCC2)c1	i	?	-18%	?	-18%	7.4µM*
CCN1CCC(n2cc(CNc3cc(Cl)c4ncc(C#N)c(Nc5ccc(F)c(Cl)c5)c4c3)nn2)CC1	-1%	·	-2%	·	7%	·
CC1C(=O)N2CCCc3cc(S(=O)(=O)Nc4ccc(Br)cc4F)cc1c32 (configuration not stated)	-1%	4%	-15%	-2%	-9%	13µM*
CS(=O)(=O)c1ccc(C(=O)Nc2ccc(Cl)c(-c3ccccn3)c2)c(Cl)c1	-5%	·	-4%	·	17%	·

High-throughput results deposited in PubChem BioAssay by National Center for Advancing Translational Sciences (NCATS).
